Results: the supplement of paper PMC7366291
Counter-ions that a name gives are not always drawn. ± gives the standard deviation or the standard deviation of the averaged measurements.

Key:
Settings in all cases: 25 µM; exposure: 24-48 hpf
[1] = tested on: Danio rerio Tg(wt1b:EGFP) embryo, pronephros; test: glomerular separation, fold change vs DMSO control; higher = glomeruli further apart (abnormal)
Method in brief: (§1)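 Dechorionated Tg(wt1b:EGFP) zebrafish embryos were treated with 25 μM compound in 0.5% DMSO, in HEPES-buffered E3 with 0.003% PTU, from 24 to 48 hpf at 28.5°C. On maximum projections of dorsal pronephros images, 16 hand-placed reference points in Fiji gave distances and angles, and values more than 2 SD from the feature mean were left out. Results are fold changes over the mean of same-day DMSO-treated embryos.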

[2] = tested on: Danio rerio Tg(wt1b:EGFP) embryo, pronephros; test: glomerular width (mean of left and right), fold change vs DMSO control; higher = wider glomerulus
Method in brief: as §1

[3] = tested on: Danio rerio Tg(wt1b:EGFP) embryo, pronephros; test: fraction of imaged embryos annotated as normal kidney; higher = less nephrotoxic; extreme values may be limits of the assay
Method in brief: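 From 24 to 48 hpf at 28.5°C, dechorionated Tg(wt1b:EGFP) zebrafish embryos in 12-well plates were kept in 5 mM HEPES-buffered E3 with 0.003% PTU, 0.5% DMSO and 25 μM compound. Pronephroi were imaged by widefield fluorescence at 470 nm and judged by eye from maximum projections. Reported is the proportion of embryos per treatment in the normal-kidney category.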

[4] = tested on: Danio rerio Tg(wt1b:EGFP) embryo, pronephros; test: pronephric angle neck segment to proximal convoluted tubule (mean of left and right), fold change vs DMSO control; higher = larger pronephric angle
Method in brief: as §1

Structure (SMILES) | glomerular separation [1] | glomerular width [2] | fraction of imaged embryos annotated as normal kidney [3] | pronephric angle neck segment [4]
Cc1ccc(N(CC2=NCCN2)c2cccc(O)c2)cc1 [Phentolamine hydrochloride] | 1.13 ± 0.33 | 1.08 ± 0.02 | 0.667 | 0.994 ± 0.018
Cc1ccnc(NS(=O)(=O)c2ccc(N)cc2)n1 [Sulfamerazine] | 0.775 ± 0.22 | 1.03 ± 0.011 | 0.909 | 0.974 ± 0.085
CC(C)(C)NC[C@H](O)COc1nsnc1N1CCOCC1 [Timolol maleate salt] | 0.812 ± 0.37 | 0.9995 ± 0.0057 | 0.833 | 0.9989 ± 0.0023
COc1cc(NS(=O)(=O)c2ccc(N)cc2)nc(OC)n1 [Sulfadimethoxine] | 1.02 ± 0.48 | 1.04 ± 0.014 | 1 | 1.01 ± 0.021
Cc1cc(N)c2ccccc2[n+]1CCCCCCCCCC[n+]1c(C)cc(N)c2ccccc21 [Dequalinium dichloride] | 1 ± 0.33 | 1.02 ± 0.021 | 0.75 | 0.9864 ± 0.0034
Cc1onc(-c2ccccc2Cl)c1C(=O)N[C@@H]1C(=O)N2[C@@H]1SC(C)(C)[C@@H]2C(=O)O [Cloxacillin sodium salt] | 1.06 ± 0.42 | 1.172 ± 0.0081 | 0.833 | 1 ± 0.035
COC(=O)Nc1nc2cc(Sc3ccccc3)ccc2[nH]1 [Fenbendazole] | 4 ± 2.6 | 0.568 ± 0.027 | 0 | 1.8 ± 0.13
COc1ccc2c(c1)C(=O)N(CCc1ccc(S(=O)(=O)NC(=O)NC3CCCCC3)cc1)C(=O)C2(C)C [Gliquidone] | 1.07 ± 0.54 | 0.883 ± 0.011 | 1 | 1.12 ± 0.039
Nc1ccn([C@H]2CC[C@@H](CO)O2)c(=O)n1 [Zalcitabine] | 1.08 ± 0.56 | 0.966 ± 0.061 | 0.917 | 0.996 ± 0.015
N=C(N)NCC1COC2(CCCCC2)O1 (stereo not given) [Guanadrel sulfate] | 0.935 ± 0.45 | 1.02 ± 0.071 | 0.75 | 0.992 ± 0.012
CO[C@@]1(NC(=O)C2SC(=C(C(N)=O)C(=O)O)S2)C(=O)N2C(C(=O)O)=C(CSc3nnnn3C)CS[C@@H]21 (stereo not given in full) [Cefotetan] | 1.24 ± 0.33 | 0.972 ± 0.012 | 0.909 | 0.985 ± 0.06
CCc1ccc(CCOc2ccc(CC3SC(=O)NC3=O)cc2)nc1 (stereo not given) [Pioglitazone] | 1.48 ± 0.83 | 1.03 ± 0.0063 | 0.75 | 1.03 ± 0.018
CC(=O)N(CC(O)CO)c1c(I)c(C(=O)NCC(O)CO)c(I)c(C(=O)NCC(O)CO)c1I (stereo not given) [Iohexol] | 1.06 ± 0.38 | 0.963 ± 0.072 | 0.75 | 0.962 ± 0.069
C[N+]1(C)CCC(=C(c2ccccc2)c2ccccc2)CC1 [Diphemanil methylsulfate] | 1.35 ± 0.53 | 0.992 ± 0.041 | 0.75 | 1.02 ± 0.033
COc1ccccc1O [Guaiacol] | 1.03 ± 0.3 | 1.007 ± 0.0036 | 0.917 | 1.02 ± 0.035
O=c1[nH]c(=O)n(C2CCCO2)cc1F (stereo not given) [Tegafur] | 1.02 ± 0.41 | 1.05 ± 0.057 | 0.917 | 0.991 ± 0.041
Nc1ccc(S(=O)(=O)NC(=O)c2ccccc2)cc1 [Sulfabenzamide] | 1.2 ± 0.49 | 0.98 ± 0.04 | 0.667 | 1.09 ± 0.0044
CNC(=O)c1c(I)c(C(=O)NCC(=O)Nc2c(I)c(C(=O)O)c(I)c(C(=O)NCCO)c2I)c(I)c(N(C)C(C)=O)c1I [Ioxaglic acid] | 0.975 ± 0.39 | 1.03 ± 0.037 | 0.818 | 0.982 ± 0.035
CC(=O)[C@H]1CC[C@H]2[C@@H]3CCC4=CC(=O)CC[C@]4(C)[C@H]3CC[C@]12C [Progesterone] | 3.48 ± 3.4 | 0.873 ± 0.086 | 0.364 | 1.2 ± 0.12
CC[C@]12CCCN3CCc4c(n(c5ccccc45)C(=O)C1)[C@@H]32 [Eburnamonine (-)] | 1.19 ± 0.41 | 0.922 ± 0.059 | 1 | 1.03 ± 0.017
C[C@H](N[C@@H](CCc1ccccc1)C(=O)O)C(=O)N1CCC[C@H]1C(=O)O [Enalaprilat dihydrate] | 1.03 ± 0.34 | 1 ± 0.012 | 1 | 1.01 ± 0.025
c1ccc(-c2ccc(C(c3ccccc3)n3ccnc3)cc2)cc1 (stereo not given) [Bifonazole] | 1.24 ± 0.55 | 0.786 ± 0.019 | 0.417 | 1.22 ± 0.14
CN(C)/N=N/c1[nH]cnc1C(N)=O [Dacarbazine] | 0.922 ± 0.21 | 0.991 ± 0.037 | 1 | 0.997 ± 0.06
CO[C@H]1C[C@H](O[C@H]2[C@H](C)[C@@H](O[C@@H]3O[C@H](C)C[C@H](N(C)C)[C@H]3OC(C)=O)[C@@H](C)C[C@@]3(CO3)C(=O)[C@H](C)[C@@H](OC(C)=O)[C@@H](C)[C@@H](C)OC(=O)[C@@H]2C)O[C@@H](C)[C@@H]1OC(C)=O [Troleandomycin] | 1.39 ± 0.74 | 1.12 ± 0.066 | 0.917 | 0.969 ± 0.019
CC(C)(C)c1ccc(C(O)CCCN2CCC(C(O)(c3ccccc3)c3ccccc3)CC2)cc1 (stereo not given) [Terfenadine] | 0.943 ± 0.3 | 1.023 ± 0.0083 | 0.583 | 1.02 ± 0.039
